# In the supplement of paper PMC6555819:
# Tested on: VDR:RXRa (NR concentration 270 nM, RXRa partner concentration 90 nM)
# Experiment: PBM binding z-score (relative to random genomic background probes); higher = stronger binding; sequences stand for … in GC…GCGATTGACAGCGTAGAATGAAGG
# Description: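 Protein-binding microarray (Agilent 4x180K custom design, double-stranded 60-nt probes: 5' GC cap, 34-nt variable region, 24-nt constant primer region; full probe sequence given). Purified or IVT nuclear receptor:RXRα heterodimers (3:1 NR:RXRα, mostly 270:90 nM) or homodimers were incubated for 1 h in PBS with 2% milk and no ligand, then detected with Alexa488 antibodies. Fluorescence from o1-orientation probes (~5 replicates averaged) was converted to z-scores against 500 random hg19 background probes. Variable regions are seed direct-repeat (DR0–DR5) sites, all their single-nucleotide variants and half-site ablations.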
row,Sequence,PBM binding z-score
1,CTCGAAAGGTCGGTTGACGTGAGTATACGGATAA,1.02
2,GCATATAGGTAATACAAGGTTAAAGTCCGATTGT,1.6
3,TCTGGTAGATCAATAGAGGTTAAGAAAGTGCGCT,1.87
4,ATCTATAGGTAACCAAGTTCAGTGAATGCCGAAC,5.03
5,ATCGAAAGTTCGACGAGGTGAGTATACACCGTTT,2.81
6,TAGCCTAGGTCAGATTGGGCCAGTATACGCTATA,0.524
7,ATCTCTAGGCAAGACTCAGTTCAGTGAAGAACGC,-0.0651
8,CGAACTGGGTCAAGGACAGTGAATCTCCGCACGC,1.46
9,CATATAGGGTCAGCTAGGCCAGAGTAGGGACGGC,3.7
10,TCCTATAGGTAAAAGGTGAAAGTCGGTGTGGTAA,1.17
11,CCTAGCAGGCCATGGTCACTCAAGCATTTCGCTT,-0.485
12,ATATGTAAGTTAAGGGTCATTCAGGTTGGTTCGC,5.46
13,AGACCAAGGTGATCGTGAGGTCGTTGATACTAAC,3.12
14,TCTTGTAGAACAATAGAGGTTAAGAAAGTGCGCT,1.65
15,CCAGACAGGGGAGAAGGTAACTCAGCCTCGATTA,-0.544
16,ACTAGCAGGCCAAGGGTCACTCGAGATTAGTCCG,2.56
17,CTTCCAAGGTCATAGGAGGTCAGTGAAGACAGAT,6.66
18,TCGAGTAGGTTACCAACGGGGCATTCAGCTTTCT,0.126
19,TCTTGTAGATCAAGCAGGTCAAGAAAGCCTGAGT,2.28
20,CAAACTAGGTCACATAGGTCAAAGTCCGTGCGTA,6.27

row,Sequence,PBM binding z-score
1,CCAGACAGGTGAGAAGGCAACTCAGCCTCGATTA,-0.345
2,CCTCGGAGGACAGAAGGACAGAGCTGTCCGCTTT,-0.413
3,TGTCAAAGTTCAAAGGTAACGCAAGTATCCACAC,5.17
4,TCATATAGGTAAAGGGGAAAGTCGAACGATATGA,0.735
5,TTACCAAGATGAAAGGTCGTTGATGCACGCCTTG,1.69
6,CCTTCCGGGTCACGAGGTTATAGCACGACGAGCG,5.39
7,TGTCAAAGTTCAAAGGTAACGTCAGTATCCACAC,5.11
8,ATATGTAGGTTACATCCGGGTCATACAGGCTATG,4.02
9,TCATATTGGTAATACAGGTGAAAGTCGGCATCTA,1.12
10,CGAACTAGGTCATTGACAGGAAAGTGAATAGTAA,1.73
11,CTCGAAAGGTCGTGCTCAGGTGAGCATACCAAAC,3.27
12,CCGACTGGTGCATAAGGTTACCATAAGCCAGCCC,0.347
13,TCATATAGGTAAAGGAGAAAGTCGAACGATATGA,0.392
14,TCCCGGAGGACACGAAGGTCAGAGCTTTCCAGAG,2.15
15,CGCCCAAGGTCAAGGTCAGTGAAAGAGACTCGAA,4.61
16,CTCGAAAGGTCGGTTGAGTTGAGTATACGGATAA,3.45
17,TCTGCTAGGCCAACGATGGTCAGCTAATCTGCTA,-0.596
18,TGAATGAGGTTGAAGATCAGGGAACGTGGCGTCG,-0.171
19,GTACCAAGGTGAATAGGTCGCTGATGAGTAGGCG,0.351
20,CGATCTAGGTCATCCAGGACAGTGAATACATTGA,4.67
